# Measurements from PubChem BioAssay (EPA / NIEHS).
# Activity calls are given as the source filed them. How the source made its calls: active means hit-call score of the fitted dose curve at least 0.9, where 1 is the maximum; inactive means score below 0.9.
# Tests used:
# [1] = ATG_E_Box_CIS: Attagene CIS-FACTORIAL HepG2 Assay for human Enhancer Box (E-box) (AID 2282936); conditions: HepG2 E-box cis-reporter transcription, actives raise or lower the signal
# Outline: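 HepG2 cells transiently transfected with multiplexed cis-element reporter units, dosed 24 h; reporter mRNA quantified by RT-PCR, 6-FAM labelling, HpaI digestion and capillary electrophoresis. E-box (USF1) signal fitted bidirectionally vs DMSO.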
# [2] = ATG_M_61_CIS: Attagene CIS-FACTORIAL HepG2 Assay for M61 Transcription Factor (Internal Marker) (AID 2282937); conditions: HepG2 Attagene CIS-FACTORIAL M61 internal marker reporter; actives raise or lower the signal
# Outline: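 Using transiently transfected HepG2 liver cells, reporter transcript levels were assessed 24 h post-dosing by RT-PCR and capillary electrophoresis. Changes in either direction were fitted relative to DMSO controls.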
# [3] = ATG_EGR_CIS: Attagene CIS-FACTORIAL HepG2 Assay for human Early Growth Response 1 (EGR1) (AID 2282938); conditions: HepG2 Attagene CIS-FACTORIAL EGR reporter mRNA; actives raise or lower the signal
# Outline: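 Fluorescent capillary-electrophoresis signal of reporter cDNA fragments serves as read-out. HepG2 cells bear transiently transfected cis-promoter reporter units and are exposed 24 h; gain- or loss-of-signal is fitted against DMSO.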
# [4] = ATG_M_19_CIS: Attagene CIS-FACTORIAL HepG2 Assay for M19 Transcription Factor (Internal Marker) (AID 2282939); conditions: HepG2 Attagene CIS-FACTORIAL M19 internal marker reporter; actives raise or lower the signal
# Outline: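 Transfect HepG2 with MRTU reporter library → dose chemical, 24 h → isolate total RNA, reverse-transcribe with oligo(dT) → PCR, 6-FAM label, HpaI cut (2 h, 37 C) → capillary electrophoresis. Bidirectional fit vs DMSO.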
# [5] = ATG_ERE_CIS: Attagene CIS-FACTORIAL HepG2 Assay for Estrogen Response Element (ERE) (AID 2282940); conditions: HepG2 ERE cis-reporter, Attagene RNA transcript; actives raise or lower the signal
# Outline: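 Transient MRTU transfection of human HepG2; cis-element promoters; 24 h dosing; total RNA → RT (oligo dT) → PCR → 6-FAM primer extension → HpaI digest → CE fluorescence. Bidirectional fit, DMSO baseline.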
# [6] = ATG_Ets_CIS: Attagene CIS-FACTORIAL HepG2 Assay for human Erythroblast Transformation Specific (ETS) (AID 2282941); conditions: HepG2 ETS cis-reporter transcription, actives raise or lower the signal
# Outline: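 Steps: transfect HepG2 with multiple reporter units; treat compound 24 h; isolate RNA, DNase-treat, reverse-transcribe; PCR-amplify, label with 6-FAM, digest with HpaI; separate by capillary electrophoresis. Activity fitted both directions versus DMSO.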
# [7] = biological target: Hepatocyte nuclear factor 3-beta (Homo sapiens) (UniProt Q9Y261); assay: ATG_FoxA2_CIS: Attagene CIS-FACTORIAL HepG2 Assay for human Forkhead box A2 (FOXA2) (AID 2282942); conditions: HepG2 cis-reporter transcription factor activity, 24 h; actives raise or lower the signal
# Sequence of Hepatocyte nuclear factor 3-beta (Homo sapiens) (Q9Y261 whole entry, looked up, the tested form may be a part): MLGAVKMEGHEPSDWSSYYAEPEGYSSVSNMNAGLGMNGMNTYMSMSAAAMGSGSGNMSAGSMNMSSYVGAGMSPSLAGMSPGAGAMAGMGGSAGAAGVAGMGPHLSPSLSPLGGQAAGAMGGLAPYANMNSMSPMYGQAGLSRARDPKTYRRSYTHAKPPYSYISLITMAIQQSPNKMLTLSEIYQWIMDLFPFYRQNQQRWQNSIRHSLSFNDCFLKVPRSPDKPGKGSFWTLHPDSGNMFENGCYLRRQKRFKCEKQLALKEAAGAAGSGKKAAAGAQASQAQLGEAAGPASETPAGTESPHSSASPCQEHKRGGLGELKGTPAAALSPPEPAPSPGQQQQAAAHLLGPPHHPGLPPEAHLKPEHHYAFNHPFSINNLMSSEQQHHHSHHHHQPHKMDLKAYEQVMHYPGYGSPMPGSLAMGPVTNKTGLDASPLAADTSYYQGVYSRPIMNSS
# Outline: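 Fluorescence signal of reporter cDNA fragments, separated by capillary electrophoresis, reflects endogenous transcription factor activity in transfected HepG2 after 24 h. Both increases and decreases fitted against DMSO.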
# [8] = ATG_FoxO_CIS: Attagene CIS-FACTORIAL HepG2 Assay for human Forkhead box O (FoxO) (AID 2282943); conditions: HepG2 Attagene cis-reporter, FoxO element, mRNA; actives raise or lower the signal
# Outline: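 HepG2 cells transiently transfected with cis-element-driven reporter units report endogenous FoxO activity. After 24 h chemical exposure, reporter mRNA quantified by RT-PCR, fluorescent labeling, HpaI digestion and capillary electrophoresis; bidirectional fit versus DMSO.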
# [9] = ATG_GATA_CIS: Attagene CIS-FACTORIAL HepG2 Assay for human GATA Binding Protein (AID 2282944); conditions: HepG2 GATA cis-element reporter, Attagene multiplex mRNA; actives raise or lower the signal
# Outline: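 Transient MRTU transfection, HepG2, 24 h compound exposure. Total RNA → oligo(dT) RT → PCR → 6-FAM primer extension → HpaI cut → CE. Bidirectional fit vs DMSO.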
# [10] = ATG_GLI_CIS: Attagene CIS-FACTORIAL HepG2 Assay for human Zinc Finger Protein GLI1 (AID 2282945); conditions: HepG2, Attagene cis-factorial reporter mRNA, GLI element; actives raise or lower the signal
# Outline: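 Transiently transfected HepG2 cells report endogenous transcription factor activity via cis-element-driven reporter units. After 24 h compound exposure, reporter mRNA was measured by RT-PCR with capillary electrophoresis; bidirectional fitting against DMSO baseline.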
SMILES,outcome [1],outcome [2],outcome [3],outcome [4],AC50 [5],outcome [6],outcome [7],outcome [8],outcome [9],outcome [10],outcome [5],AC50 [1]
CC(CC=O)c1ccccc1 (stereo not given),inactive,inactive,inactive,inactive,112 µM (active),inactive,inactive,inactive,inactive,inactive,–,–
CO[Si](OC)(OC)c1ccccc1,inactive,inactive,inactive,inactive,–,inactive,inactive,inactive,inactive,inactive,inactive,–
COC(=O)c1ccc2cc(C(=O)OC)ccc2c1,inactive,inactive,inactive,inactive,–,inactive,inactive,inactive,inactive,inactive,inactive,–
C=C(C)C(=O)OCCOc1ccccc1,inactive,inactive,inactive,inactive,–,inactive,inactive,inactive,inactive,inactive,inactive,–
O=C(O)c1cc(Cl)cc([N+](=O)[O-])c1Cl,inactive,inactive,inactive,inactive,–,inactive,inactive,inactive,inactive,inactive,inactive,–
CC=CC(F)(F)C(F)(F)C(F)(F)F,inactive,inactive,inactive,inactive,–,inactive,inactive,inactive,inactive,inactive,inactive,–
CC=C1CC2C=CC1C2 (stereo not given),inactive,inactive,inactive,inactive,–,inactive,inactive,inactive,inactive,inactive,inactive,–
COc1ccc(C(Cl)=C(c2ccc(OC)cc2)c2ccc(OC)cc2)cc1,–,inactive,inactive,inactive,–,inactive,inactive,inactive,inactive,inactive,inactive,21.8 µM (active)
C=CCOc1c(Br)cc(Br)cc1Br,inactive,inactive,inactive,inactive,27.7 µM (active),inactive,inactive,inactive,inactive,inactive,–,–
CC(C)(C)C(=O)CCc1ccc(Cl)cc1,inactive,inactive,inactive,inactive,30.2 µM (active),inactive,inactive,inactive,inactive,inactive,–,–
O=C(C=Cc1ccccc1)OCc1ccccc1,inactive,inactive,inactive,inactive,–,inactive,inactive,inactive,inactive,inactive,inactive,–
CCc1c(C(=O)O)c(=O)cnn1-c1ccc(Cl)cc1,inactive,inactive,inactive,inactive,28.5 µM (active),inactive,inactive,inactive,inactive,inactive,–,–
CC(=O)Nc1nnc(S(N)(=O)=O)s1,inactive,inactive,inactive,inactive,–,inactive,inactive,inactive,inactive,inactive,inactive,–
C=CC(=O)NC(C)(C)CS(=O)(=O)O,inactive,inactive,inactive,inactive,–,inactive,inactive,inactive,inactive,inactive,inactive,–
CCCCCCC(O)CO (stereo not given),inactive,inactive,inactive,inactive,–,inactive,inactive,inactive,inactive,inactive,inactive,–
Cc1cc(C)c(C)c(C)c1,inactive,inactive,inactive,inactive,–,inactive,inactive,inactive,inactive,inactive,inactive,–
CO[Si](CCC1CCC2OC2C1)(OC)OC (stereo not given),inactive,inactive,inactive,inactive,–,inactive,inactive,inactive,inactive,inactive,inactive,–
CCc1ccc2c(c1)C(=O)c1ccccc1C2=O,inactive,inactive,inactive,inactive,–,inactive,inactive,inactive,inactive,inactive,inactive,–
C=C(C)[C@H]1CC=C(C)CC1,inactive,inactive,inactive,inactive,–,inactive,inactive,inactive,inactive,inactive,inactive,–
Nc1ccc(-c2ccc(F)cc2)cc1,inactive,inactive,inactive,inactive,18.2 µM (active),inactive,inactive,inactive,inactive,inactive,–,–
C=C(C)C(=O)OCCO,inactive,inactive,inactive,inactive,–,inactive,inactive,inactive,inactive,inactive,inactive,–
Cc1cc(C)c(C)c(O)c1,inactive,inactive,inactive,inactive,–,inactive,inactive,inactive,inactive,inactive,inactive,–
